Of roughly 8,800 targets only a part is listed; those with a hit were picked by preference. About 0.5% of all pairs of compound and target were hits.
Experiments:
Assay in all cases: log2 fold change, soluble protein after heating vs DMSO (PISA); higher = thermal stabilisation; K562 lysate, 10 uM; active = over 0.2 and 3.5 SD of the protein, either way, in both replicates (recomputed)
vemurafenib = compound: CCCS(=O)(=O)Nc1ccc(F)c(C(=O)c2c[nH]c3ncc(-c4ccc(Cl)cc4)cc23)c1F [vemurafenib]
Procedure, shortened: (§1)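 To prepare the extract, K562 pellets were dounce-homogenised in PBS pH 7.4 with 1 mM MgCl2, giving crude material at 1 mg/mL protein. This was treated with 10 μM compound for 30 min, then heated in aliquots for 3 min over 48°C-58°C before pooling and addition of NP-40 to 0.5% at 4°C. Centrifugation at 21,000xg for 90 min left soluble protein in the supernatant, which TMTpro 16plex LC-MS/MS quantified with equalised channel sums. Results are log-two fold changes in thermal stability compared with solvent controls, from duplicates.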

[1] = compound: CCCS(=O)(=O)Nc1ccc(F)c(C(=O)c2c[nH]c3ncc(Cl)cc23)c1F
Procedure, shortened: as §1

barasertib = compound: CCN(CCCOc1ccc2c(Nc3cc(CC(=O)Nc4cccc(F)c4)[nH]n3)ncnc2c1)CCOP(=O)(O)O [barasertib]
Procedure, shortened: as §1

[2] = compound: CC[C@@H]1C(=O)N(C)c2cnc(Nc3ccc(C(=O)NC4CCN(C)CC4)cc3OC)nc2N1C1CCCC1
Procedure, shortened: as §1

volasertib = compound: CC[C@@H]1C(=O)N(C)c2cnc(Nc3ccc(C(=O)N[C@H]4CC[C@H](N5CCN(CC6CC6)CC5)CC4)cc3OC)nc2N1C(C)C [volasertib]
Procedure, shortened: as §1

[3] = compound: CCn1c(C(=O)N(C2CC2)C2CC2)cc2c3c(ncn3C)c(Nc3cc(C)n(C)n3)nc21
Procedure, shortened: as §1

[4] = compound: CCn1cc(-c2ccnc3[nH]c(-c4cccc(CN(C)C)c4)cc23)c(-c2ccc(NC(=O)N(C)C)cc2)n1
Procedure, shortened: as §1

[5] = compound: CN1CCC(CNc2ccc3ncc(-c4cccc(OC(F)(F)F)c4)n3n2)CC1
Procedure, shortened: as §1

saracatinib = compound: CN1CCN(CCOc2cc(OC3CCOCC3)c3c(Nc4c(Cl)ccc5c4OCO5)ncnc3c2)CC1 [saracatinib]
Procedure, shortened: as §1

sotrastaurin = compound: CN1CCN(c2nc(C3=C(c4c[nH]c5ccccc45)C(=O)NC3=O)c3ccccc3n2)CC1 [sotrastaurin]
Procedure, shortened: as §1

alvocidib = compound: CN1CC[C@H](c2c(O)cc(O)c3c(=O)cc(-c4ccccc4Cl)oc23)[C@H](O)C1 [alvocidib]
Procedure, shortened: as §1

Tubastatin A = compound: CN1CCc2c(c3ccccc3n2Cc2ccc(C(=O)NO)cc2)C1 [Tubastatin A]
Procedure, shortened: as §1

[6] = compound: CNC(=O)C1=CC=CC=C1NC2=NC(=NC=C2Cl)NC3=C(C=C(C=C3)N4CCOCC4)OC
Procedure, shortened: as §1

defactinib = compound: CNC(=O)c1ccc(Nc2ncc(C(F)(F)F)c(NCc3nccnc3N(C)S(C)(=O)=O)n2)cc1 [defactinib]
Procedure, shortened: as §1

[7] = compound: CNc1nc(-c2ccc3c(N)n[nH]c3c2)cc(N2C[C@@H](C(=O)NC3CCCCC3)CC[C@H]2C)n1
Procedure, shortened: as §1

encorafenib = compound: COC(=O)N[C@@H](C)CNc1nccc(-c2cn(C(C)C)nc2-c2cc(Cl)cc(NS(C)(=O)=O)c2F)n1 [encorafenib]
Procedure, shortened: as §1

[8] = compound: COC(=O)[C@H](CCSC)NC(=O)C1=C(C=C(C=C1)NC[C@H](CS)N)C2=CC=CC=C2
Procedure, shortened: as §1

alisertib = compound: COc1cc(Nc2ncc3c(n2)-c2ccc(Cl)cc2C(c2c(F)cccc2OC)=NC3)ccc1C(=O)O [alisertib]
Procedure, shortened: as §1

[9] = compound: COc1cc2nc(-c3cc(F)ccc3O)nc(N[C@@H]3CNC[C@H]3C(C)(C)O)c2cc1OC
Procedure, shortened: as §1

gefitinib = compound: COc1cc2ncnc(Nc3ccc(F)c(Cl)c3)c2cc1OCCCN1CCOCC1 [gefitinib]
Procedure, shortened: as §1

Measured: log2 fold change

CHD5 (UniProt Q8TDI0)
inactive: vemurafenib -0.034 | [1] 0.022 | barasertib 0.034 | [2] 0.165 | volasertib -0.028 | [3] -0.026 | [4] 0.051 | [5] -0.019 | saracatinib 0.026 | sotrastaurin 0.026 | alvocidib -0.005 | Tubastatin A -0.022 | [6] 0 | defactinib -0.042 | [7] 0.037 | encorafenib 0.024 | [8] 0.033 | alisertib -0.016 | [9] -0.009 | gefitinib -0.001

BCR (UniProt P11274)
inactive: vemurafenib 0.012 | [1] 0.043 | barasertib -0.021 | [2] -0.062 | volasertib -0.056 | [3] 0.015 | [4] -0.112 | [5] -0.029 | saracatinib 0.024 | sotrastaurin -0.018 | alvocidib -0.007 | Tubastatin A -0.181 | [6] 0.002 | defactinib -0.008 | [7] -0.005 | encorafenib 0.036 | [8] 0.085 | alisertib -0.008 | [9] -0.021 | gefitinib -0.024

CELF2 isoform 3 (UniProt O95319)
inactive: vemurafenib 0.082 | [1] 0.013 | barasertib 0.031 | [2] 0.096 | volasertib -0.05 | [3] 0.001 | [4] 0.074 | [5] -0.095 | saracatinib 0.021 | sotrastaurin -0.023 | alvocidib 0.067 | Tubastatin A -0.025 | [6] 0.019 | defactinib 0.018 | [7] -0.02 | encorafenib 0.108 | [8] -0.031 | alisertib 0.037 | [9] -0.079 | gefitinib -0.061

CARHSP1 (UniProt Q9Y2V2)
Sequence of UniProt Q9Y2V2 (Q9Y2V2 whole entry, looked up): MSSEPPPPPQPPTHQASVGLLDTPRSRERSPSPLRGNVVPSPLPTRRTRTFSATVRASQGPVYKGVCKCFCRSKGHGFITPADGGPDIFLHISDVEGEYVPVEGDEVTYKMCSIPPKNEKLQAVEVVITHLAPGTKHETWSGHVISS
inactive: vemurafenib 0.032 | [1] -0.015 | barasertib 0.024 | [2] 0.033 | volasertib -0.024 | [3] -0.061 | [4] -0.02 | [5] 0.044 | saracatinib 0 | sotrastaurin -0.042 | alvocidib 0.031 | Tubastatin A 0.065 | [6] 0.009 | defactinib -0.033 | [7] 0.078 | encorafenib -0.013 | [8] -0.055 | alisertib -0.014 | [9] 0.01 | gefitinib -0.029

CHD4 isoform 2 (UniProt Q14839)
inactive: vemurafenib 0 | [1] 0.002 | barasertib 0.028 | [2] -0.003 | volasertib -0.002 | [3] 0.022 | [4] -0.054 | [5] -0.017 | saracatinib 0.002 | sotrastaurin 0.02 | alvocidib -0.004 | Tubastatin A -0.069 | [6] -0.014 | defactinib 0.007 | [7] 0.017 | encorafenib 0.013 | [8] 0.087 | alisertib 0.016 | [9] -0.007 | gefitinib -0.014

CCNK isoform 4 (UniProt O75909)
Sequence of UniProt O75909 (O75909 whole entry, looked up): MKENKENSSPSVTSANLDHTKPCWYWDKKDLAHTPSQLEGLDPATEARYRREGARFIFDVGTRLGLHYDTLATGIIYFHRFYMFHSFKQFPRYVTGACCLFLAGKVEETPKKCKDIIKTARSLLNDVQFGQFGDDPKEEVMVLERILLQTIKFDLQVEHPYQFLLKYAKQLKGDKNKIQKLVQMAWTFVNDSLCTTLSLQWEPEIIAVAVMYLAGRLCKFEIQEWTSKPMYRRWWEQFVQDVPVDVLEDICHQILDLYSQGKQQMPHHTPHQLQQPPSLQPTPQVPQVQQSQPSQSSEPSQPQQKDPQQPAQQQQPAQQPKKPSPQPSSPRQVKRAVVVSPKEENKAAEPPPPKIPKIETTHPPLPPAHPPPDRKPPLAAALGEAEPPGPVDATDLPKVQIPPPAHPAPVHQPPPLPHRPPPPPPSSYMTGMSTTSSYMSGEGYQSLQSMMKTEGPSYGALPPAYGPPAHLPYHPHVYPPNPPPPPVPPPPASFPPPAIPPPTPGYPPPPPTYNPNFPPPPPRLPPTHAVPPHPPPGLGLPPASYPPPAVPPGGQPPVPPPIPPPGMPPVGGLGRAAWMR
inactive: vemurafenib -0.013 | [1] 0.006 | barasertib -0.028 | [2] 0.04 | volasertib -0.009 | [3] -0.007 | [4] -0.185 | [5] 0.095 | saracatinib 0.049 | sotrastaurin 0.004 | alvocidib -0.094 | Tubastatin A -0.004 | [6] 0.01 | defactinib -0.011 | [7] 0.009 | encorafenib 0.017 | [8] -0.035 | alisertib 0.071 | [9] 0 | gefitinib 0.046

CARNMT1 (UniProt Q8N4J0)
Sequence of UniProt Q8N4J0 (Q8N4J0 whole entry, looked up): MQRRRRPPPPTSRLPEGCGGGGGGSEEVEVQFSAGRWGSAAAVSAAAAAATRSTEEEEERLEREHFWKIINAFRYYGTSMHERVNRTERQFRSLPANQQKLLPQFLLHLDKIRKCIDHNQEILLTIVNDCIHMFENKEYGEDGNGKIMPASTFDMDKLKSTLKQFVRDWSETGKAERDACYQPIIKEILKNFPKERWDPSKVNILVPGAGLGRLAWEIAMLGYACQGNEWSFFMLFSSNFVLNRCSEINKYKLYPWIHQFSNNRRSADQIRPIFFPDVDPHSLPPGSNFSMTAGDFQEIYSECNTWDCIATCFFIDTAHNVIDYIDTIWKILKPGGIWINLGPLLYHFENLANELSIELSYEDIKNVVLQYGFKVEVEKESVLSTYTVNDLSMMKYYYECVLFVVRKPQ
active: [4] -0.422
inactive: vemurafenib 0.04 | [1] 0.008 | barasertib -0.012 | [2] -0.013 | volasertib -0.005 | [3] -0.044 | [5] 0.063 | saracatinib 0.04 | sotrastaurin 0.017 | alvocidib -0.167 | Tubastatin A 0.045 | [6] -0.021 | defactinib -0.03 | [7] -0.021 | encorafenib 0.051 | [8] 0.015 | alisertib -0.022 | [9] 0.026 | gefitinib 0.009

CHD1L (UniProt Q86WJ1)
Sequence of UniProt Q86WJ1 (Q86WJ1 whole entry, looked up): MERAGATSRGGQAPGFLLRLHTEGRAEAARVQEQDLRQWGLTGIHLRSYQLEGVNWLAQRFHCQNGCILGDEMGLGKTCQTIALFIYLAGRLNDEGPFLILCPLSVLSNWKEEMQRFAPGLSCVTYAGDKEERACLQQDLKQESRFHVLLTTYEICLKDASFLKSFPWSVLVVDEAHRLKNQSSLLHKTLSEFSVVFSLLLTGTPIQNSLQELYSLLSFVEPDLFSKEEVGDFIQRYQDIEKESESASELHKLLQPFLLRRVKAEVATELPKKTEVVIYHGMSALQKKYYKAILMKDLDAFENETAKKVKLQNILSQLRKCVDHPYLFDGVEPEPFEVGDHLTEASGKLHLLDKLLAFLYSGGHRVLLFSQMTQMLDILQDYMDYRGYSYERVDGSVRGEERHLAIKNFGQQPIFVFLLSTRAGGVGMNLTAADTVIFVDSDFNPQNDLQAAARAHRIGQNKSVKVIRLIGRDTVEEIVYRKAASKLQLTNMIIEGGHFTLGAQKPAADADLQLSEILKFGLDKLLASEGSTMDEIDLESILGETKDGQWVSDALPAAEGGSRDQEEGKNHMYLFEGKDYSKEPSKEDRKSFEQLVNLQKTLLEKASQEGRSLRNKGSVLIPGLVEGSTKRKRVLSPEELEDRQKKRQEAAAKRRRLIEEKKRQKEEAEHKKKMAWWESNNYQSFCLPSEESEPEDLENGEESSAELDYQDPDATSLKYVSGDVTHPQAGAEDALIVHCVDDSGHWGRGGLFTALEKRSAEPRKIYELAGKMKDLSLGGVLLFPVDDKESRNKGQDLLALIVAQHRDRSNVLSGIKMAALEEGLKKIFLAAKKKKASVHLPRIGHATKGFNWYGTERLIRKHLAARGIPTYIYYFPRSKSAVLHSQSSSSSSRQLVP
inactive: vemurafenib 0.033 | [1] 0.011 | barasertib 0.062 | [2] -0.029 | volasertib -0.09 | [3] 0.024 | [4] -0.053 | [5] -0.054 | saracatinib 0 | sotrastaurin -0.001 | alvocidib 0.012 | Tubastatin A -0.16 | [6] -0.003 | defactinib -0.001 | [7] -0.025 | encorafenib 0.013 | [8] 0.114 | alisertib 0.018 | [9] -0.002 | gefitinib 0.006

BCKDHB (UniProt P21953)
Sequence of UniProt P21953 (P21953 whole entry, looked up): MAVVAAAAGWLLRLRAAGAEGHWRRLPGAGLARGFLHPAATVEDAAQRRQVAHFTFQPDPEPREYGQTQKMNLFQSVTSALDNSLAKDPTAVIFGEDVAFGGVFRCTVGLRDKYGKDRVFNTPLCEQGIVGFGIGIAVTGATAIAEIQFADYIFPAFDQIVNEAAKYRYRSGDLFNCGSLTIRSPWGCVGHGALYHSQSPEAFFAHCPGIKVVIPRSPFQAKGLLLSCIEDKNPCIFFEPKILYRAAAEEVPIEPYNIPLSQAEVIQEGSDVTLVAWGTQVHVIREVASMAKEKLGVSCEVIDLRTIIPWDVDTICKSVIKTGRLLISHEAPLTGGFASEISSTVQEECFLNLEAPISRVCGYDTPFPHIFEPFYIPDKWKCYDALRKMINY
inactive: vemurafenib 0.068 | [1] 0.032 | barasertib 0.065 | [2] -0.102 | volasertib -0.079 | [3] -0.064 | [4] 0.022 | [5] -0.02 | saracatinib -0.012 | sotrastaurin 0.129 | alvocidib 0.062 | Tubastatin A 0.011 | [6] 0.008 | defactinib -0.008 | [7] -0.031 | encorafenib -0.074 | [8] 0.107 | alisertib -0.019 | [9] -0.015 | gefitinib -0.024

BET1 (UniProt O15155)
Sequence of UniProt O15155 (O15155 whole entry, looked up): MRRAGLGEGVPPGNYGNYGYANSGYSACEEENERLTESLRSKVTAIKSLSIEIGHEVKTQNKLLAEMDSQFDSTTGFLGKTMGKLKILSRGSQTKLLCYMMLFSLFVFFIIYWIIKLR
inactive: vemurafenib 0.107 | [1] -0.012 | barasertib 0.028 | [2] -0.019 | volasertib 0.032 | [3] -0.021 | [4] 0.044 | [5] -0.009 | saracatinib 0.031 | sotrastaurin -0.033 | alvocidib 0.07 | Tubastatin A -0.038 | [6] 0.033 | defactinib 0.058 | [7] 0.027 | encorafenib -0.062 | alisertib -0.023 | [9] -0.022 | gefitinib -0.045
active: [8] -0.214

ATP13A1 (UniProt Q9HD20)
Sequence of UniProt Q9HD20 (Q9HD20 whole entry, looked up): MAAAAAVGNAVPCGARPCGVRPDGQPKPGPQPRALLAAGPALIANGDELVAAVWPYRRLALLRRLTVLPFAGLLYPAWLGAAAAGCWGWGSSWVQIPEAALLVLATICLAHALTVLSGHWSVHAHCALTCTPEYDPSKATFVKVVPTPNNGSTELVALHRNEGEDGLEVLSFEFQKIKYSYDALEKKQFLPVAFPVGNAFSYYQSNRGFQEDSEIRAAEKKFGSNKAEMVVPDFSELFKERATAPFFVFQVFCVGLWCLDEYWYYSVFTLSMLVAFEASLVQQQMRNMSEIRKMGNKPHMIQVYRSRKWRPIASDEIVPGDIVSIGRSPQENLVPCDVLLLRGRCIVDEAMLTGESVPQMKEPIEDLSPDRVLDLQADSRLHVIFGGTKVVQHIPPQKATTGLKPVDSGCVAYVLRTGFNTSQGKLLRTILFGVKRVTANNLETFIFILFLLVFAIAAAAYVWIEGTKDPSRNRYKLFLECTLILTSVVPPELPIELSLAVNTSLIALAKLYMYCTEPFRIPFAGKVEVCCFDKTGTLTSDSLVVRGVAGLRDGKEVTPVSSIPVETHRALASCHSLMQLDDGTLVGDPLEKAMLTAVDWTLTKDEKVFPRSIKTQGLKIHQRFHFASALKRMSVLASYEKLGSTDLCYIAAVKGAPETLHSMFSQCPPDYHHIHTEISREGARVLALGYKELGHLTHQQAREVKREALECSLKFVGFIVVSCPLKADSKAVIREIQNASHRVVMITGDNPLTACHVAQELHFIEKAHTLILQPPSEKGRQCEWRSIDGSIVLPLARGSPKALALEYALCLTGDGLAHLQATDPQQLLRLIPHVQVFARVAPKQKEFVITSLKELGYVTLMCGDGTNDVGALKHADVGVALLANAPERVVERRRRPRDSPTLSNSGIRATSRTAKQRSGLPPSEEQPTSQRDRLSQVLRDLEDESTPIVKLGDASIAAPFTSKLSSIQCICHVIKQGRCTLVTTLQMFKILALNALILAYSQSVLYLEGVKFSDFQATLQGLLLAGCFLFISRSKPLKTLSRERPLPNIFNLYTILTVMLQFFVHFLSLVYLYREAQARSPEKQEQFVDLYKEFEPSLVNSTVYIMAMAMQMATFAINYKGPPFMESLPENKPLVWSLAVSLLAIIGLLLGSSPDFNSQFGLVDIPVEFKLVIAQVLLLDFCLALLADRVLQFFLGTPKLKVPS
active: [5] -0.343
inactive: vemurafenib -0.006 | [1] 0.013 | barasertib -0.006 | [2] 0.023 | volasertib -0.036 | [3] 0.067 | [4] 0.004 | saracatinib 0.012 | sotrastaurin -0.012 | alvocidib 0.051 | Tubastatin A 0.036 | [6] -0.012 | defactinib 0.028 | [7] -0.002 | encorafenib -0.008 | [8] -0.067 | alisertib 0.055 | [9] 0.03 | gefitinib 0.011

ATP6V0A2 (UniProt Q9Y487)
Sequence of UniProt Q9Y487 (Q9Y487 whole entry, looked up): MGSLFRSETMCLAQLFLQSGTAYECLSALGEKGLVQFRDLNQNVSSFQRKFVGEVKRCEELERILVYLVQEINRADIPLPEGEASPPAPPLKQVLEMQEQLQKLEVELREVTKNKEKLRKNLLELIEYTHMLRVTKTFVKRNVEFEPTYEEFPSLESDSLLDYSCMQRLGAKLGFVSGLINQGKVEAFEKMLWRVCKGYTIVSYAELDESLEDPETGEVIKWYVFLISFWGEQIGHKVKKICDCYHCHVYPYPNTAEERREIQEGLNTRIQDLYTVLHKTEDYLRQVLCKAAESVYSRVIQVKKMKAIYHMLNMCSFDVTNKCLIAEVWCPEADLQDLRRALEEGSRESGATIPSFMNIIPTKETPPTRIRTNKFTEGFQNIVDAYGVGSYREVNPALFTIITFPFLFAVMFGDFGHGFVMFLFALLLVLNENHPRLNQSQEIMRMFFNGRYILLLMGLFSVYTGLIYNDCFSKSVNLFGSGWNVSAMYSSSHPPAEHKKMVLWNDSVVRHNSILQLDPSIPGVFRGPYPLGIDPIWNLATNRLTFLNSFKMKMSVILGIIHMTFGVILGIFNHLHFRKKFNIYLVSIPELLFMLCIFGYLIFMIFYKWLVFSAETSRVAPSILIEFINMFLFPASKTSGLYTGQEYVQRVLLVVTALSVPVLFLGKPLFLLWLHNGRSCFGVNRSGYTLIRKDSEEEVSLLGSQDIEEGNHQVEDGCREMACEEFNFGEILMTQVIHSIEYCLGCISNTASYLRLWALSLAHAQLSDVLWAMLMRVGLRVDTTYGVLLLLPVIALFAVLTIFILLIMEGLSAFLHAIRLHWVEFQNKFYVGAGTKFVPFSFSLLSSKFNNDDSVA
inactive: vemurafenib -0.035 | [1] 0.013 | barasertib 0.037 | [2] 0.071 | volasertib 0.005 | [3] 0.017 | [4] -0.117 | [5] 0.14 | saracatinib -0.007 | sotrastaurin 0.029 | alvocidib -0.129 | Tubastatin A 0.091 | [6] 0.022 | defactinib 0.008 | [7] 0.001 | encorafenib 0.03 | [8] -0.027 | alisertib 0.015 | [9] 0.048 | gefitinib 0.036

CELF1 isoform 4 (UniProt Q92879)
inactive: vemurafenib 0.024 | [1] 0.014 | barasertib 0.03 | [2] -0.044 | volasertib -0.133 | [3] 0.012 | [4] 0.08 | [5] -0.08 | saracatinib 0.035 | sotrastaurin 0.054 | alvocidib 0 | Tubastatin A -0.167 | [6] 0.034 | defactinib 0.049 | [7] -0.059 | encorafenib 0.108 | [8] -0.031 | alisertib 0.048 | [9] -0.026 | gefitinib 0.056

C18orf32 (UniProt Q8TCD1)
Sequence of UniProt Q8TCD1 (Q8TCD1 whole entry, looked up): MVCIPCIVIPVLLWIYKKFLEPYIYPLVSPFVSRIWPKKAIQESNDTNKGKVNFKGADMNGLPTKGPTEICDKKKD
inactive: vemurafenib 0.164 | [1] -0.044 | barasertib -0.019 | [2] 0.125 | volasertib 0.054 | [3] 0.054 | [4] -0.073 | [5] 0 | saracatinib 0.006 | sotrastaurin -0.112 | alvocidib 0.049 | Tubastatin A 0.035 | [6] 0.084 | defactinib 0.144 | [7] 0 | encorafenib 0.168 | [8] -0.316 | alisertib 0.043 | [9] -0.019 | gefitinib -0.249

CDK1 (UniProt P06493)
Sequence of UniProt P06493 (P06493 whole entry, looked up): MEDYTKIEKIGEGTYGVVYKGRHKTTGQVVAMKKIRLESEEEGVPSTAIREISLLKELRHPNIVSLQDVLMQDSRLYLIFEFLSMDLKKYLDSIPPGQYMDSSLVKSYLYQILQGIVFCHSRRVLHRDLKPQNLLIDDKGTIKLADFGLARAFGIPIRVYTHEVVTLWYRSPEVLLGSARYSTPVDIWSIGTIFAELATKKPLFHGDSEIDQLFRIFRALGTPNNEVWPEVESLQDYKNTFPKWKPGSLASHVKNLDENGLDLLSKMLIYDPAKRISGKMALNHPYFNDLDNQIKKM
active: [9] 0.328
inactive: vemurafenib 0.012 | [1] -0.017 | barasertib -0.029 | [2] -0.041 | volasertib -0.037 | [3] -0.006 | [4] -0.056 | [5] -0.049 | saracatinib 0.016 | sotrastaurin -0.002 | alvocidib 0.036 | Tubastatin A -0.032 | [6] -0.017 | defactinib -0.035 | [7] -0.021 | encorafenib 0.011 | [8] 0.036 | alisertib 0.002 | gefitinib -0.03

CDC42BPA isoform 6 (UniProt Q5VT25)
inactive: vemurafenib 0.01 | [1] 0.036 | barasertib -0.006 | [2] -0.111 | volasertib -0.043 | [3] 0.021 | [4] 0.062 | [5] -0.118 | saracatinib -0.021 | sotrastaurin -0.023 | alvocidib -0.099 | Tubastatin A -0.13 | [6] -0.015 | defactinib -0.002 | [7] -0.065 | encorafenib 0.017 | [8] 0.093 | alisertib -0.005 | [9] -0.019 | gefitinib -0.004
